The term AC50 denotes the concentration at which the activity in the assay is half-maximal.

From PubChem BioAssay (EPA / NIEHS) come the findings set out here.

Common to all, as to details: mRNA level, 48 h; actives raise or lower the signal
Read-out in assay [1]: Bcl-2 (BID) gene, BID (gene 637)
Kind of assay: LTEA_HepaRG_BID: Life Technologies and Expression Analysis (LTEA) Assay for Bcl-2 (BID) gene using HepaRG (AID 2283476). The essentials: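 Gene expression by qRT-PCR in HepaRG cells after 48 h exposure, duplicate wells, eight half-log concentrations topping at 100 uM in 0.5% DMSO. Normalized to ACTB, GAPDH, POLR2A; bidirectional fitting relative to DMSO.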

Read-out in assay [2]: Caspase-3 (Homo sapiens) (UniProt P42574)
The assay is described as follows: LTEA_HepaRG_CASP3: Life Technologies and Expression Analysis (LTEA) Assay for cysteine-aspartic acid protease (CASP3) using HepaRG (AID 2283477). The essentials: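 In HepaRG liver cells dosed for 48 h at up to 100 uM (eight-point, duplicate), CASP3 expression changes are scored by qRT-PCR. Activity is fitted in both directions with 0.5% DMSO as baseline.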

Read-out in assay [3]: Cytochrome P450 (CYP24A1), CYP24A1 (gene 1591)
The assay is described as follows: LTEA_HepaRG_CYP24A1: Life Technologies and Expression Analysis (LTEA) Assay for Cytochrome P450 (CYP24A1) using HepaRG (AID 2283478). An outline of the steps: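 Human liver HepaRG cultures receive each chemical for 48 h across an eight-point half-log series topping at 100 uM in 0.5% DMSO. Induction or suppression of CYP24A1 mRNA is scored relative to vehicle after housekeeping-gene normalization.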

Read-out in assay [4]: Cytochrome P450 (CYP1A2), CYP1A2 (gene 1544)
The assay is described as follows: LTEA_HepaRG_CYP1A2: Life Technologies and Expression Analysis (LTEA) Assay for Cytochrome P450 (CYP1A2) using HepaRG (AID 2283479). The essentials:
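Assesses CYP1A2 mRNA in human HepaRG liver cells after 48 h chemical exposure at up to 100 uM. Values come from qRT-PCR with bidirectional curve fitting relative to DMSO.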

Read-out in assay [5]: cysteine-aspartic acid protease (CASP8), CASP8 (gene 841)
The assay is described as follows: LTEA_HepaRG_CASP8: Life Technologies and Expression Analysis (LTEA) Assay for cysteine-aspartic acid protease (CASP8) using HepaRG (AID 2283480). An outline of the steps: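 Differentiated HepaRG cells in serum-free induction medium, 48 h exposure, eight-point half-log series from 100 uM in 0.5% DMSO, duplicates. CASP8 mRNA by qRT-PCR, normalized to ACTB, GAPDH, POLR2A; bidirectional fit versus DMSO.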

Read-out in assay [6]: Cytochrome P450 (CYP2B6), CYP2B6 (gene 1555)
Kind of assay: LTEA_HepaRG_CYP2B6: Life Technologies and Expression Analysis (LTEA) Assay for Cytochrome P450 (CYP2B6) using HepaRG (AID 2283481). The essentials: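 Using 48 h treatment of HepaRG cells in serum-free induction medium, concentrations spanned half-log steps from 100 uM in 0.5% DMSO vehicle. CYP2B6 mRNA induction or loss is scored by qRT-PCR against DMSO.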

Read-out in assay [7]: Cytochrome P450 2C19 (Homo sapiens) (UniProt P33261)
Kind of assay: LTEA_HepaRG_CYP2C19: Life Technologies and Expression Analysis (LTEA) Assay for CYP2C19 using HepaRG (AID 2283482). An outline of the steps:
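Human HepaRG liver cells received test chemicals for 48 h (highest 100 uM, half-log dilutions in 0.5% DMSO). CYP2C19 mRNA induction or loss is read by multiplexed qRT-PCR and fitted in both directions versus vehicle.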

Read-out in assay [8]: CYP2C8 (gene 1558)
Kind of assay: LTEA_HepaRG_CYP2C8: Life Technologies and Expression Analysis (LTEA) Assay for CYP2C8 using HepaRG (AID 2283483). The essentials:
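Differentiated HepaRG cells in serum-free induction medium exposed 48 h in duplicate to 8 half-log concentrations from 100 uM in 0.5% DMSO. CYP2C8 mRNA by qRT-PCR normalized to ACTB, GAPDH, POLR2A; bidirectional fit versus DMSO.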

Read-out in assay [9]: CYP2E1 (gene 1571)
Kind of assay: LTEA_HepaRG_CYP2E1: Life Technologies and Expression Analysis (LTEA) Assay for CYP2E1 using HepaRG (AID 2283485). An outline of the steps:
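HepaRG cells, plated 48 h, then exposed 48 h in serum-free induction medium to eight half-log concentrations from 100 uM in 0.5% DMSO, duplicate. CYP2E1 mRNA by qRT-PCR, normalized to ACTB/GAPDH/POLR2A; bidirectional fit versus DMSO.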

Read-out in assay [10]: CYP4A11 (gene 1579)
Kind of assay: LTEA_HepaRG_CYP4A11: Life Technologies and Expression Analysis (LTEA) Assay for CYP4A11 using HepaRG (AID 2283486). The essentials:
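Readout is CYP4A11 mRNA induction or suppression (qRT-PCR, ACTB/GAPDH/POLR2A normalization) in human HepaRG cells after 48 h chemical treatment, concentrations to 100 uM in 0.5% DMSO, fitted bidirectionally against vehicle.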

Read-out in assay [11]: Cytochrome P450 3A4 (Homo sapiens) (UniProt P08684)
Kind of assay: LTEA_HepaRG_CYP3A4: Life Technologies and Expression Analysis (LTEA) Assay for CYP3A4 using HepaRG (AID 2283487). The essentials: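 HepaRG, 48 h exposure, 8-pt CRC from 100 uM (half-log), 0.5% DMSO, duplicates; serum-free induction medium. Readout: CYP3A4 mRNA, qRT-PCR, ACTB/GAPDH/POLR2A normalization. Bidirectional fit vs DMSO.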

Read-out in assay [12]: DNA damage-inducible transcript 3 (DDIT3), DDIT3 (gene 1649)
The assay is described as follows: LTEA_HepaRG_DDIT3: Life Technologies and Expression Analysis (LTEA) Assay for DNA damage-inducible transcript 3 (DDIT3) using HepaRG (AID 2283488). The essentials: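 HepaRG cells, 48 h after plating, exposed 48 h in serum-free induction medium to 8 half-log concentrations up to 100 uM in 0.5% DMSO, in duplicate. DDIT3 mRNA measured by TaqMan qRT-PCR, normalized to ACTB, GAPDH and POLR2A. Fitted bidirectionally against DMSO.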

Read-out in assay [13]: Pro-epidermal growth factor (Homo sapiens) (UniProt P01133)
Kind of assay: LTEA_HepaRG_EGF: Life Technologies and Expression Analysis (LTEA) Assay for Epidermal growth factor (EGF) using HepaRG (AID 2283489). An outline of the steps: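 EGF expression changes in human HepaRG cells are scored by bidirectional fitting relative to 0.5% DMSO controls. Chemicals are tested at eight half-log concentrations up to 100 uM for 48 h in serum-free induction medium.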

Read-out in assay [14]: Early growth response protein 1 (EGR1) transcription factor, EGR1 (gene 1958)
Kind of assay: LTEA_HepaRG_EGR1: Life Technologies and Expression Analysis (LTEA) Assay for Early growth response protein 1 (EGR1) transcription factor using HepaRG (AID 2283490). The essentials: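 Differentiated HepaRG cells in serum-free induction medium exposed 48 hours, duplicate, to 8 half-log concentrations up to 100 uM in 0.5% DMSO. EGR1 mRNA measured by TaqMan qRT-PCR, normalized to ACTB, GAPDH, POLR2A; bidirectional fit versus DMSO.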

Read-out in assay [15]: Ezrin (EZR), EZR (gene 7430)
Kind of assay: LTEA_HepaRG_EZR: Life Technologies and Expression Analysis (LTEA) Assay for Ezrin (EZR) using HepaRG (AID 2283491). The essentials: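 Read-out is EZR transcript level by qRT-PCR, normalized to three housekeeping genes and fitted bidirectionally against the DMSO control. Human HepaRG cells received test chemicals for 48 h at eight half-log concentrations up to 100 uM in 0.5% DMSO.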

Read-out in assay [16]: Cytochrome P450 3A7 (Homo sapiens) (UniProt P24462)
Kind of assay: LTEA_HepaRG_CYP3A7: Life Technologies and Expression Analysis (LTEA) Assay for CYP3A7 using HepaRG (AID 2283492). An outline of the steps: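 Cells were thawed, plated, cultured 48 h, then treated for a further 48 h with chemicals (eight-point half-log series from 100 uM, 0.5% DMSO). RNA was isolated and CYP3A7 expression quantified by qRT-PCR normalised to ACTB, GAPDH and POLR2A.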

Read-out in assay [17]: CYP3A5 (gene 1577)
The assay is described as follows: LTEA_HepaRG_CYP3A5: Life Technologies and Expression Analysis (LTEA) Assay for CYP3A5 using HepaRG (AID 2283493). An outline of the steps: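 HepaRG cells, plated 48 h then in serum-free induction medium, dosed in duplicate for 48 h with eight half-log concentrations up to 100 uM in 0.5% DMSO. Gene mRNA by Fluidigm TaqMan qRT-PCR, normalized to ACTB, GAPDH, POLR2A.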

Read-out in assay [18]: Cytochrome P450 4A22 (Homo sapiens) (UniProt Q5TCH4)
The assay is described as follows: LTEA_HepaRG_CYP4A22: Life Technologies and Expression Analysis (LTEA) Assay for Cytochrome P450 4A22 (CYP4A22) using HepaRG (AID 2283495). An outline of the steps:
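Cryopreserved HepaRG cells, plated and cultured 48 h, then switched to serum-free induction medium and treated 48 h (duplicates, up to 100 uM, half-log steps, 0.5% DMSO). Expression change of CYP4A22 was fitted bidirectionally against vehicle.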

Active and inactive are the calls of the source. The calls were made as follows: active = hit-call score of the fitted dose curve at least 0.9, where 1 is the maximum; inactive = score below 0.9.

Cytochrome P450 3A7 (Homo sapiens), sequence (P24462 whole entry, looked up): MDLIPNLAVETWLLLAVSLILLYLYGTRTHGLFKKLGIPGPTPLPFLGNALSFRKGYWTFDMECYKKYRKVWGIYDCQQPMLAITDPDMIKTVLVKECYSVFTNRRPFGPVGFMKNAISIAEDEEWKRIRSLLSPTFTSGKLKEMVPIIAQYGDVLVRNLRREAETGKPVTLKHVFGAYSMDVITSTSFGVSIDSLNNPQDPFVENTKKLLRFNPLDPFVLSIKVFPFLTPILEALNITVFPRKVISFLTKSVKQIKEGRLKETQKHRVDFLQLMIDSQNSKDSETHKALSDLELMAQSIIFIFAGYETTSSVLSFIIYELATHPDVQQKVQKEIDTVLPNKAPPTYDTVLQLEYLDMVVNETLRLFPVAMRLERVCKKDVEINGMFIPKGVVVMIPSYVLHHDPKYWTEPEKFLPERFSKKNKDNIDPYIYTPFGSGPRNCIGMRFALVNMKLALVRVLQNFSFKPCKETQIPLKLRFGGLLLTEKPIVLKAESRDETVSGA
Caspase-3 (Homo sapiens), sequence (P42574 whole entry, looked up): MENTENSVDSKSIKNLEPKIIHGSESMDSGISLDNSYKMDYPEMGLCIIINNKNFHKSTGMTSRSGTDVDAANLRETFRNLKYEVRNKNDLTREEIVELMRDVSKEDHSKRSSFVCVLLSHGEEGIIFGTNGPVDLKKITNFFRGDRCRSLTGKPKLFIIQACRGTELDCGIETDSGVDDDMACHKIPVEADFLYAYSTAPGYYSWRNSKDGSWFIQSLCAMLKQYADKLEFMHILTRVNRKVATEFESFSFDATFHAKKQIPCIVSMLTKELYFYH
Cytochrome P450 3A4 (Homo sapiens), sequence (P08684 whole entry, looked up): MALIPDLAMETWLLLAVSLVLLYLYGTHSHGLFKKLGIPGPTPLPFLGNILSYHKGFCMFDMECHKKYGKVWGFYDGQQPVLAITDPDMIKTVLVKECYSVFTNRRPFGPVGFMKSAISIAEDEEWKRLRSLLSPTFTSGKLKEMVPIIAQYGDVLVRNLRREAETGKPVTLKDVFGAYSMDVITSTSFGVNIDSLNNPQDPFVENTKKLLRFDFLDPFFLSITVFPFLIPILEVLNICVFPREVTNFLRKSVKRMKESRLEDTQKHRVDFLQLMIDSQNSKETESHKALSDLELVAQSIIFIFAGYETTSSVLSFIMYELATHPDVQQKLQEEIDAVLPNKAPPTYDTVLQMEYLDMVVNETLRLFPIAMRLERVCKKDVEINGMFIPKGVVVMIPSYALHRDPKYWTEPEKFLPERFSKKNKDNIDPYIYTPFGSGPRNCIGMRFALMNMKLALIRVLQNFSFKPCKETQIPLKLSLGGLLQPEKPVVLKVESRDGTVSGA
Cytochrome P450 2C19 (Homo sapiens), sequence (P33261 whole entry, looked up): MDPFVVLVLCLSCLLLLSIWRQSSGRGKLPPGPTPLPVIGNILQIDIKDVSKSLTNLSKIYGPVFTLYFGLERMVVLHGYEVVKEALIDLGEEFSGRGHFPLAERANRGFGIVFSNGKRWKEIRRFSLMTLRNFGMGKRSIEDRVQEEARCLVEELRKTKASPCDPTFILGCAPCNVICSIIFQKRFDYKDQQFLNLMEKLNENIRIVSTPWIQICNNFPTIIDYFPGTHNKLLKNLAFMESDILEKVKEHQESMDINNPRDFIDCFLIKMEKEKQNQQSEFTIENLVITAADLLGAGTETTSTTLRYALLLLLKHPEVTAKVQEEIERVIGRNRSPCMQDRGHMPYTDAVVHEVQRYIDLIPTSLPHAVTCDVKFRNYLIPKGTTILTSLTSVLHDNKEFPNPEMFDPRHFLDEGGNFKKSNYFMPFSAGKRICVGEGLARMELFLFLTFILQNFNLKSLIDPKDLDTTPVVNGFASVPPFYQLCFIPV

Regarding `CCCSP(=O)(OCC)Oc1ccc(Br)cc1Cl` (centres undefined), the call in [1], in assay [2], in assay [3], in [4], in assay [5] and in assay [7] was inactive. The outcome in [8], in assay [10], in assay [11], in assay [12], in assay [13] and in assay [14] was inactive. Moreover, the outcome in assay [15], in assay [16], in assay [17] and in [18] was inactive. For the same molecule, the figures for the AC50 in [6] and in assay [9] were 13.4 µM (active) and 40.4 µM (active), respectively.
`CNC(=O)ON=C(C)SC`: the result in assay [1], in [2], in assay [3], in assay [4], in [5] and in assay [6] was inactive. Besides, the molecule was called inactive in [7], in assay [8], in assay [9], in assay [10], in [11] and in assay [12]. The molecule was classed as inactive in [13], in assay [14], in assay [15], in [16], in assay [17] and in [18].
With `CSc1nc(NC(C)C)nc(NC(C)C)n1`, the molecule was called inactive in assay [1], in assay [2], in [3], in assay [4], in assay [5] and in [8]. Also, the molecule was classed as inactive in assay [12], in [13], in [14], in [15] and in [17]. Besides, the AC50 in assay [6] is 1.31 µM (active); in assay [7], 1.96 µM (active); in assay [9] it was 39.1 µM (active); in [10], 31 µM (active); in assay [11], 1.46 µM (active); in [16], 1.17 µM (active). For the same molecule, in assay [18], the AC50 is 24.3 µM (active).
